Compound activity from PubChem BioAssay.
Rows were chosen to be rich in hits. Some 1.4% of all compounds tested hit in one or more screens of this group.
Sa RN4220 lethal – growth inhibition of S. aureus RN4220, primary screen, OD600; 330,000 compounds, 0.33% hits; 16 h; inhibition, % (no concentration beside the values); in the data active = inhibition above about 85%;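 note: plate controls were untreated cells for no effect and reference antibiotic for full effect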
SSB-PriA inh – inhibitors of Klebsiella pneumoniae PriA binding to SSB C-terminal tail, primary screen, biochemical, AlphaScreen; PriA–SSB C-terminal tail interaction (Klebsiella pneumoniae); 430,000 compounds, 0.6% hits; AlphaScreen SSBct-PriA binding, biotinylated peptide; inhibition, % at 33 µM; in the data active = inhibition mostly above about 37%, no sharp cut-off; inactive = mostly below about 20%;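 note: plate controls were negative control peptide for no effect and reference peptide for full effect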
CCHFV vOTU inh – CCHFV vOTU protease inhibitors, primary screen, biochemical, Pep-AMC substrate, fluorescence; Crimean-Congo hemorrhagic fever virus L polyprotein viral ovarian tumor (vOTU) protease …; inhibition, % at 11.5 µM; 370,000 compounds, 0.55% hits; AID 651958, 2012; in the data active = inhibition above about 30%; note: 0% = vehicle wells with enzyme and 100% = no enzyme wells
Mtb hypoxia rep – PubChem AID 1159583. 300,000 compounds, 0.1% hits. fluorescence inhibition, % (test concentration not listed). M. tuberculosis hypoxia-regulated fluorescent reporter, fluorescence; in the data active = fluorescence inhibition mostly above about 23%, no sharp cut-off; inactive = mostly below about 17%
Sa ugtP lethal – growth inhibition of ugtP-null S. aureus, primary screen, RN4220 ugtP deletion, OD600; 16 h; growth inhibition, % (concentration not given with the values); 330,000 compounds, 0.54% hits; AID 1259309, 2017; in the data active = growth inhibition above about 68%;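 note: plate controls were untreated wells for no effect and antibiotic for full effect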
The depositor's hits bear a star; . = no result shown; ! = not confirmed by another sample.

SMILES	Sa RN4220 lethal	SSB-PriA inh	CCHFV vOTU inh	Mtb hypoxia rep	Sa ugtP lethal
COc1ccc(Nc2c([N+](=O)[O-])ccc3c2=NC2(CCCCC2)N=3)cc1	1.4	75.9*	14.1	7.6	7.2
COc1ccc(-[n+]2c(C)cc(/C=C3\Sc4ccccc4N3C)cc2C)cc1	99.7*	.	28.2	.	100.5*
CCCN1CCCc2cc(CCNC(=O)c3cccc(OC)c3)ccc21	.	61.0*	.	.	.
CC(=O)N1C(C)C=C[C@]1(Cc1ccccc1)C(=O)NCCc1c[nH]c2ccccc12 (some centres undefined)	-3.1	.	.	-3.5	-5.4
CCCOc1ccc(C(=O)ON=C(CC)c2ccc(C)cc2)cc1	-2.1	-17.1	.	5.6	93.3*
CCCCOC(=O)C[N+](C)(C)CCOC1CC2CCC1(C)C2(C)C (centres undefined)	-5.9	-12.9	-3.0	4.9	88.8*
NC(=O)c1ccccc1NC=CC(=O)c1ccccc1	.	-11.8	.	.	.
CN1CC=C(/C=C/c2ccc(-c3ccccc3)cc2)CC1	21.3	-0.1	.	12.1	92.9*
COc1ccc2cc(/C=C3\SC(=S)NC3=O)c(N3CCOCC3)nc2c1	88.9*	17.2	1.3	1.2	89.6*
CCC(C)Nc1c([N+](=O)[O-])cc(C(C)(C)C)cc1[N+](=O)[O-] (centres undefined)	.	116.9*	.	.	.
O=C(c1ccccn1)N1CCN(c2ccc(-c3ccccn3)nn2)CC1	.	157.0*	.	.	.
CC(C)c1ccc(S(=O)(=O)/N=C2\C=C(NS(=O)(=O)c3ccccc3)C(=O)c3ccccc32)cc1	14.3	.	67.7*	19.5	-5.5
CCCCCCOC(=O)C[N+](C)(C)CCOC1CC2CCC1(C)C2(C)C (centres undefined)	6.0	-14.2	3.5	-6.7	33.8
Cc1cc(C(=O)N/N=C2\CC(=O)CC(C)(C)C2)c(C)n1-c1ccccc1	.	.	-0.7	.	.
NCC(O)COc1ccc2c(c1)OCO2 (centres undefined)	1.1	46.0*!	9.1	.	1.5
C=CCn1c(COc2ccccc2)nnc1SCC(=O)c1ccc(OC)cc1	.	.	11.3	.	.
Cn1c(=O)c2[nH]c(CNc3ccc(C(=O)O)cc3)nc2n(C)c1=O	.	72.3*	-4.7	.	.
O=C(Nc1ccc(OC(F)F)cc1)Nc1cccc(C(F)(F)F)c1	81.8	-16.0	7.8	-1.4	90.1*
CCO/C=C1/C(=O)N(c2ccc(OC)cc2)C(=O)c2ccccc21	-1.7	-5.7	7.4	11.3	8.8
Cc1c(C(=O)O)cncc1-n1cccc1	.	1.0	.	.	.
O=S(=O)(c1ccc(NC(=S)Nc2ccccc2)cc1)N1CCOCC1	-1.9	1.4	0.2	6.8	10.9
O=[N+]([O-])c1cc(CN2CCN(c3cccc(C(F)(F)F)c3)CC2)c2cccnc2c1O	61.4	89.6*	12.9	5.8	86.4*
CCN(CC)c1ccc(C(=C2C=CC(=[N+](CC)CC)C=C2)c2ccc(S(=O)(=O)O)cc2S(=O)(=O)[O-])cc1	-29.3	81.8*	7.8	9.1	-23.8
Cc1ccccc1NC(=S)NN=C1CC(C)(C)Oc2ccc(O)cc21	6.3	47.3*	.	1.4	9.8
O=C(NCCn1nc(-c2ccsc2)cc1C1CC1)Nc1c(F)cccc1F	.	1.0	.	.	.
SMILES	Sa RN4220 lethal	SSB-PriA inh	CCHFV vOTU inh	Mtb hypoxia rep	Sa ugtP lethal
CCCCOCCCNC(=O)C[C@H]1C[C@@]2(C(=O)OC)C(=C[C@H](C3CCCC3)O[C@@H]2C)N(Cc2ccc(Cl)cc2Cl)C1=O	.	.	23.3	.	.
O=C(Nc1nc(-c2ccccn2)cs1)c1ncc(Cl)c(Cl)c1Cl	-0.9	11.7	-3.6	2.1	-15.9
CC(C)(C)OC(=O)NN=Cc1cn(-c2ccccc2)nc1-c1cccnc1	-3.5	-2.1	.	16.0	8.3
COc1cccc(Oc2nc(-c3ccccc3O)nc3ccccc23)c1	-3.8	-6.0	-2.8	-0.7	-2.2
COc1ccccc1-n1ncc2c(C)nnc(SCC(=O)Nc3ccc(Cl)cc3)c21	.	-2.0	.	.	.
O=C1C2C(C(=O)N1N=Cc1cc([N+](=O)[O-])ccc1O)C1C=CC2C12CC2 (centres undefined)	93.1*	-10.8	.	3.1	81.4
Nc1ccccc1Nc1cc(-c2ccccc2)nn1-c1ccccc1	-3.7	59.9*	2.8	-1.6	-3.4
COc1ccc(-c2cn3c(C)c(C(=O)N(Cc4ccccc4)c4ccccc4)sc3n2)cc1	.	12.0	.	.	.
CCS(=O)(=O)N1CCc2nc(-c3ccccc3)sc2C1	-0.1	91.0*	-10.5	12.4	-7.2
COc1cc(N)c2ncccc2c1	.	47.0*	.	.	.
N#Cc1ccccc1Sc1ccccc1C(=O)Nc1nc(-c2ccccn2)cs1	.	34.0	.	.	.
Nc1nn2c(-c3ccccc3)cc(=O)[nH]c2c1N=Nc1ccc(O)cc1	15.5	6.0	-7.7	8.6	39.3
COCCn1c(SCC(=O)Nc2cc(C)nn2-c2ccccc2)nnc1-c1ccncc1	3.7	2.3	22.6	2.3	2.0
Cc1cccc(CC(=O)NCC(O)Cc2ccccc2)c1 (centres undefined)	.	21.0*	.	.	.
CS(=O)(=O)N1CCN(c2ccc(-c3ccccn3)nn2)CC1	.	77.0*	.	.	.
Cc1ccccc1-n1c(SCC(=O)NC(N)=O)nc2sc(-c3ccccc3)cc2c1=O	96.0*	3.6	-3.3	8.3	98.7*
CC(=O)C1=C(c2ccc(Br)cc2)C(=O)c2ccccc2C1=O	97.2*	-5.7	22.8	2.7	96.7*
Cc1ccc(S(=O)(=O)Nc2c(C)n(C)n(-c3ccccc3)c2=O)cc1C(=O)OC(C)C(=O)c1ccccc1 (centres undefined)	17.8	14.5	7.7	21.3*	22.3
O=c1[nH]c(NCCO)nc2c1C1(CCCC1)Cc1ccccc1-2	-3.5	-19.7	-140.8	15.4	-9.4
COc1ccc(C(=O)CN2CCCCC2)cc1	1.4	46.5*	10.0	1.0	6.2
Cc1c(C)c(C)c(S(=O)(=O)NCCc2ccc3c(c2)CCCN3C)c(C)c1C	.	3.0	.	.	.
COc1cccc(Nc2nc(-c3ccccc3O)nc3ccccc23)c1	-11.8	-16.2	-16.5	-5.4	-7.6
Cc1ccc(C)c(S(=O)(=O)N=C2C=C(NS(=O)(=O)c3ccccc3)C(=O)c3ccccc32)c1	.	-9.1	.	.	.
CCCSc1ccc(C2C3C(=O)N(C)C(=O)C3[C@]3(C(=O)OC)CCCCN23)cc1OC (some centres undefined)	5.5	.	.	20.9	5.2
CC[n+]1c(/C=C/N(C)c2ccccc2)n(-c2ccccc2)c2ccc(-c3nc4ccccc4s3)cc21	99.8*	13.8	.	.	100.8*
SMILES	Sa RN4220 lethal	SSB-PriA inh	CCHFV vOTU inh	Mtb hypoxia rep	Sa ugtP lethal
Cc1ccc(C[n+]2c(-c3ccc(C)cc3)cc(-c3ccc(C)cc3)cc2-c2ccc(C)cc2)cc1	100.8*	10.0	.	.	100.6*
O=C(COc1ccc(Cl)cc1Cl)Nc1ccc(Cl)c2ncsc12	.	-3.0	.	.	.
Cn1c(NC(=O)CCc2ccccc2)cc(=O)n(C)c1=O	8.6	46.0*	15.3	10.7	11.0
CCOC(=O)C1C(c2ccc(C)o2)NC(=O)NC1(O)C(F)(F)F (centres undefined)	4.8	43.0*!	1.2	3.4	1.6
CCc1cccc2sc(N(CCCN3CCOCC3)C(=O)c3ccc4c(c3)OCCO4)nc12	.	28.0*	.	.	.
O=C(CN1CCN(CC(O)C2CC2)CC1)Nc1cccnc1 (centres undefined)	.	-17.0	.	.	.
